The results in this text go back to PubChem BioAssay (Tox21).

Values joined by “and” are separate entries in the source; they are usually repeats but may differ in a detail not shown here. Identical values can stand only once. Records with an inconclusive call do not appear. Active and inactive are the calls of the source. Calls come from the whole dose curve; as a rule, active = well fitted cell-killing curve with a large enough effect in the repeat runs; inconclusive = weak or mixed curves, or effect the other way; inactive = no such curve, though single readings can be large or run the other way.
% is set by controls: 0 for no effect and ±100 for the full control effect; potency is the fitted concentration of half-maximal effect.

This assay in a line: qHTS assay to identify small molecule agonists of the vitamin D receptor (VDR) signaling pathway - cell viability counter screen (AID 743224). Note: nearly all actives have a fitted effect of over 50% in size. The conditions noted are these: VDR-bla HEK293T viability, CellTiter-Glo luminescence, 16 h; series mostly up to 62.6 µM; activity change, negative = cytotoxicity: at the top concentration. The source says: U.S. Tox21 Program National Center for Advancing Translational Sciences [NCATS] NIH Chemical Genomics Center [NCGC] U.S. Environmental Protection Agency [EPA] National Institutes of Environmental Health Sciences [NIEHS] National Toxicology Program [NTP] U.S. Food and Drug Administration [FDA] Tox21 Assay Overview: The vitamin D receptor (VDR), a member of nuclear hormone receptor superfamily, plays a critical role in calcium homeostasis and bone metabolism. It is also involved in cell differentiation and growth, and thrombogenicity. […] The cytotoxicity of the Tox21 compound library against the VDR-bla cell line was tested in parallel by measuring the cell viability using CellTiter-Glo assay (Promega, Madison, WI) in the same wells.
Tox21 Assay Protocol Summary: VDR-bla cells were dispensed at 2,000 cells/6 uL/well into black wall/clear-bottom 1536-well plates using a Multidrop Combi (Thermo Fisher Scientific, Waltham, MA) dispenser. After the assay plates were incubated at a 37C and 5% CO2 for 4 h, 23 nL of compounds dissolved in DMSO, positive controls or DMSO only was transferred to the assay plate by a Pintool station (Kalypsys, San Diego, CA). The plates were incubated at 37C and 5% CO2 for 16 h. After 1 uL of LiveBLAzerTM B/G FRET substrate was added using a Bioraptr Flying Reagent Dispenser (FRD) workstation (Beckman Coulter, Indianapolis, IN, USA), the plates were incubated at room temperature for 2 h, and fluorescence intensity was measured by an Envision plate reader (PerkinElmer, Shelton, CT). For cell viability readout that measures cytotoxicity, 3 ul/well of CellTiter-Glo reagent was added into the assay plates using a FRD. After 30 min incubation at room temperature, the luminescence intensity in the plates was measured using a ViewLux (PerkinElmer) plate reader.
On to `N=C1N=C(N)c2ccccc21`, for which the “activity change, negative = cytotoxicity” value was -28.7% (inactive). As to `O=C(Nc1cccc(C(F)(F)F)c1)c1cc(Br)cc(Br)c1O`, the Potency was 2.19 µM (active).

Consider `Nc1cc(C(F)(F)F)ccc1S`, for which the “activity change, negative = cytotoxicity” value was -13.1% (inactive). Same read-out and setting: the figure for `CC1=NC(C)OC1C` (stereo not given) is -0.688% (inactive).

With `Fc1ccc(C(c2ccc(F)cc2)N2CCN(C/C=C/c3ccccc3)CC2)cc1`, the Potency was 29.8 µM (active). Consider `Nc1c(Cl)cc(Cl)cc1Cl`, for which the “activity change, negative = cytotoxicity” value was -0.33% (inactive). Consider `COc1ccc(-c2ccc3cc(C(=O)O)ccc3c2)cc1C12CC3CC(CC(C3)C1)C2`, for which the Potency is 23.7 µM (active). Same read-out and setting: to `CN1CCN(CCC(=O)N2c3ccccc3Sc3ccc(C(F)(F)F)cc32)CC1` belongs 21.1 µM (active); to `CN(C)C(=O)C1(N2CCCCC2)CCN(CC[C@@]2(c3ccc(Cl)c(Cl)c3)CN(C(=O)c3ccccc3)CCO2)CC1`, 20.4 µM (active). `Nc1ccccc1O`: the “activity change, negative = cytotoxicity” value is -2.35% (inactive). For `[O-][n+]1ccccc1SSc1cccc[n+]1[O-]`, the Potency is 0.164 µM (active).

As to `C=CC(=O)OCC(CO)(COC(=O)C=C)COC(=O)C=C`, the Potency is 12.3 µM (active) and 13.8 µM (active).

As to `Clc1ccc2nsnc2c1NC1=NCCN1`, the “activity change, negative = cytotoxicity” value was -1.7% (inactive). In the case of `CCCCCCCCCCCC(=O)NCCCN(C)C`, the Potency was 21.9 µM (active). For the molecule `Clc1ccc2cc3ccccc3cc2c1`, the “activity change, negative = cytotoxicity” value was -0.664% (inactive). With `Cc1cc(O)c(C(C)(C)C)cc1C(C)(C)C`, the Potency was 19.5 µM (active).

For `COCCCC/C(=N\OCCN)c1ccc(C(F)(F)F)cc1`, the “activity change, negative = cytotoxicity” value was -18.2% (inactive). On to `Cc1cc(O)c(C(C)(C)C)cc1Sc1cc(C(C)(C)C)c(O)cc1C`, for which the Potency was 4.36 µM (active).

`OCCCCCCCCCCCCBr`: the “activity change, negative = cytotoxicity” value is -11.8% [at 81.1 µM] (inactive). Still for that read-out and setting: to `C[n+]1ccn(Cc2ccccc2)c1` belongs -9.01% (inactive); to `Cc1oc(-c2ccccc2)nc1CCC(=O)c1ccc(CC2SC(=O)NC2=O)cc1` (stereo not given), -10.5% (inactive); to `O=C(O)c1c(Cl)cccc1Cl`, 14.2% (inactive).

Take `Clc1ccc2n[nH]nc2c1`: the “activity change, negative = cytotoxicity” value was 3.02% (inactive).

Take `Oc1cc2ccccc2c2ccccc12`: the Potency is 2.45 µM (active). As to `Cc1cccc(N(C)C(=S)Oc2ccc3c(c2)C2CCC3C2)c1` (stereo not given), the “activity change, negative = cytotoxicity” value was -14.9% (inactive). `Cc1[nH]nc2c1N=C(c1ccccc1Cl)c1cc([N+](=O)[O-])ccc1N2`: the Potency was 5.49 µM (active). For the molecule `CCCCCCCCCCCCCCCCCC[N+](C)(C)C`, the Potency is 24.6 µM (active).

Regarding `O=c1cc(-c2ccc(O)cc2)oc2cc(O)cc(O)c12`, the Potency entry was “inactive”. On the same count and under the same terms, the figure for `CCCN(CCC)c1c([N+](=O)[O-])cc(C(F)(F)F)c(N)c1[N+](=O)[O-]` is 13.8 µM (active). Regarding `CCC1OCC(COc2ccc(Oc3ccccc3)cc2)O1` (stereo not given), the Potency is 49 µM (active).

As to `CCCCCOc1ccccc1/C(=C\SC)n1ccnc1`, the “activity change, negative = cytotoxicity” value was -10.9% (inactive). The same measure, in the same setting: the figure for `Oc1ccc2c(c1)-c1ccccc1C2` is -19% (inactive). Regarding `Cc1cc(C2CCCCC2)n(O)c(=O)c1`, the Potency was 18.8 µM (active). For `CC(C)CCCCCCCCCCCCCCC(=O)O`, the “activity change, negative = cytotoxicity” value is 5.68% (inactive). Take `C=CC(=O)OCCn1c(=O)n(CCOC(=O)C=C)c(=O)n(CCOC(=O)C=C)c1=O`: the Potency was 49 µM (active).

As to `CC[C@H]1O[C@]2(CC[C@@H]1C)C[C@@H]1C[C@@H](C/C=C(\C)C[C@@H](C)/C=C/C=C3\CO[C@@H]4[C@H](O)C(C)=C[C@@H](C(=O)O1)[C@]34O)O2`, the Potency was 17.2 µM (active). The same measure, in the same setting: to `Cc1cc2c(cc1C(F)(F)F)N(C(=O)Nc1ccc(Oc3cccnc3C)nc1)CC2` belongs 31.4 µM (active). Turning to `CC(NN)c1ccccc1` (stereo not given), the “activity change, negative = cytotoxicity” value was 19.9% [at 29.1 µM] (inactive). For `C=CC(=O)OCC(CO)(COCC(COC(=O)C=C)(COC(=O)C=C)COC(=O)C=C)COC(=O)C=C`, the Potency was 3.84 µM (active). As for `CCCCCCCCCCCC[N+](C)(C)CCCCCCCCCCCC`, the Potency was 19.5 µM (active).
